Hit rate of the full screen: of about 360,000 compounds, about 620 (0.17%) were called active. The list comes from a sample in which actives are over-represented; it also holds similar structures and randomly drawn compounds. A number with no mark means an inactive call.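 How the source made its calls: active means inhibition above a per-campaign cutoff, the mean of all compounds plus 3 SD (cut at about 60% in these data); inactive means the rest.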

Chain of Nuclear receptor coactivator 3 (Homo sapiens) (Q9Y6Q9 whole entry, looked up, the tested form may be a part): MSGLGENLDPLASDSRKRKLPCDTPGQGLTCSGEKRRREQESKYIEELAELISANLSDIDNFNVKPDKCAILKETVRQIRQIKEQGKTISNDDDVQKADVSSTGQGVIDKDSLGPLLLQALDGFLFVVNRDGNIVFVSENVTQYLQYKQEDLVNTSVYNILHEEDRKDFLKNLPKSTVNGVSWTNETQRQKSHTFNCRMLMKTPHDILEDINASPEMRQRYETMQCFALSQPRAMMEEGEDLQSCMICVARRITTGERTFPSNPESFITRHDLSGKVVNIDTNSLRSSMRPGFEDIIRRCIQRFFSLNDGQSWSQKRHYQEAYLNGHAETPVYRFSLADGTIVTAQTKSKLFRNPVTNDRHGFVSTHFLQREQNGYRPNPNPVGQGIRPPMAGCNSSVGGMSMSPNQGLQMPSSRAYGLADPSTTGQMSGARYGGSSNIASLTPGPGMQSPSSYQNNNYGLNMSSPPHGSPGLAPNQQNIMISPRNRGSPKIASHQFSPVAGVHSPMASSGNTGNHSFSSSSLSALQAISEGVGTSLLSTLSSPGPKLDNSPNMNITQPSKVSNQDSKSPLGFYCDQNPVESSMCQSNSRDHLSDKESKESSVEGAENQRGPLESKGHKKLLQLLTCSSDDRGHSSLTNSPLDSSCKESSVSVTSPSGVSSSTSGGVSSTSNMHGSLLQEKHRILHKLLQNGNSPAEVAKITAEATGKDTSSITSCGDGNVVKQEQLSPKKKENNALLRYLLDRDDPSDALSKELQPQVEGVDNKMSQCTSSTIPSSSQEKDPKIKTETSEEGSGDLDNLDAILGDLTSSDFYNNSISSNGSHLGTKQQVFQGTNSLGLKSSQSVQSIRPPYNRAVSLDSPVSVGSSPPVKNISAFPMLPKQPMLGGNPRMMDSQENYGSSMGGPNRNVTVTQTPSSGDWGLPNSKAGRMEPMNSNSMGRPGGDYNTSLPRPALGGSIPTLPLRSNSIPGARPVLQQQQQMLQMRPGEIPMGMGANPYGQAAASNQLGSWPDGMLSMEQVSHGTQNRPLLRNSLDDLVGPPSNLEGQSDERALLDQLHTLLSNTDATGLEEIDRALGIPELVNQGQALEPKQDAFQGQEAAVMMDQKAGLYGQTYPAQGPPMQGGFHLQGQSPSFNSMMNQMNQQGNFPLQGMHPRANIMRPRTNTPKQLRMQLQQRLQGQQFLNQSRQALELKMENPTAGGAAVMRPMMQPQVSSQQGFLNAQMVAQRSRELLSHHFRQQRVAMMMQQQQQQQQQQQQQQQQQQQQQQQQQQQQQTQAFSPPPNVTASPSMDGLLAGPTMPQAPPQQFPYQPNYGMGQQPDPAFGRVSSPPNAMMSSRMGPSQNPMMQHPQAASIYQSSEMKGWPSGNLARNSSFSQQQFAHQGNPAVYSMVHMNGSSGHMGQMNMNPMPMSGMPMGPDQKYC

The experiment has as its target Nuclear receptor coactivator 3 (Homo sapiens) (UniProt Q9Y6Q9). Nature of the experiment: SRC3 coactivator transcriptional activity inhibitors, primary screen, cell-based, luminescence (AID 588352).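 Further: 0% = DMSO-treated cells and 100% = gossypol-treated cells at 36 µM; higher means less SRC3-driven luciferase light from the GAL4 reporter.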 To be noted: HEK293 GAL4-SRC3 luciferase reporter, at 3.6 µM, hits give high values.
Regarding `CCCCn1c(N)c(N(CCC(C)C)C(=O)CC2OC(=O)c3ccccc32)c(=O)[nH]c1=O` (stereo not drawn), the inhibition was 12.2%.
With `CCOC(=O)c1csc(CCNC(=O)c2oc3c(Cl)cc(C)cc3c2C)n1`, the inhibition is -12.1%.
Turning to `FC(F)(F)c1cc(C(F)(F)F)c2ccc(N3CCN(c4ccccc4)CC3)nc2n1`, the inhibition was 1.84%.
On to `CN(C(=O)Nc1ccc(Cl)cc1)n1cnc2ccccc2c1=O`, for which the inhibition was -6.25%.
Next, `Cc1ccc(C(c2sc3nc(C)nn3c2O)N2CCN(c3ccccc3)CC2)cc1` (stereo not drawn): -21.5%; `COc1cccc(OC)c1C(=O)OCC(=O)/C(C#N)=C(\C)N`: 7.58%.
With `CCOC(=O)c1[nH]cnc1C(=O)NC1CCCCC1`, the inhibition is -23%.
On to `Cc1ccc(OCCNC(=O)c2cccc(S(=O)(=O)N3CCN(Cc4ccccc4)CC3)c2)cc1`, for which the inhibition is 0.45%.
`COc1ccc(Nc2ncnc3ccc(Br)cc23)c(OC)c1`: the inhibition is 82% (active).
Turning to `CCOC(=O)CN(C)S(=O)(=O)c1ccc(-c2cc(C(=O)OC)sc2C(F)(F)F)cc1`, the inhibition is 9.38%.
Consider `COc1cccc2c(C)c(C(=O)O)[nH]c12`, for which the inhibition was 4.08%.
For the compound `Cc1cc(C)n(C(=O)c2ccc(C)c(S(=O)(=O)N3CCOCC3)c2)n1`, the inhibition is 12.7%.
In the case of `CN(CC(=O)Nc1ccc(C(N)=O)cc1)S(=O)(=O)c1ccc2c(c1)OCCO2`, the inhibition is -5.47%.
In the case of `O=C(C1=C(O)C(=O)N(CCOCCO)C1c1ccccn1)c1cccs1` (stereo not drawn), the inhibition is 3.48%.
Take `Cc1occc1-c1nnc(SCC(=O)NC2CCCCC2)o1`: the inhibition is 15.9%.
Take `Nc1cccc2c1C(=O)N(Cc1nnc(-c3ccccc3Br)o1)C2=O`: the inhibition is 7.44%.
As for `COc1cccc(/C=C(/CC(=O)Nc2ccc(N3CCOCC3)cc2)c2nc3ccccc3s2)c1`, the inhibition was 7.57%.
In the case of `CCCOc1ccc(Cc2c(O)nc(N)[nH]c2=O)cc1C` it was 1.06%; in that of `Cc1c(CN2CCC(n3nccc3NC(=O)CCc3ccccc3)CC2)cnn1C`, 23.5%; in that of `COC(=O)Cc1[nH]n(-c2nc3ccccc3s2)c(=O)c1C(C)=Nc1ccc(OC)cc1`, 86.7% (active).
For the compound `O=S(=O)(Nc1n[nH]c(C(F)(F)F)n1)c1ccccc1`, the inhibition is 6.01%.
On to `COc1ccc(C(=O)Nc2ccc(C3(C#N)CCCC3)cc2)cc1OC`, for which the inhibition is -41%.
Next, `O=C(OC12CC3CC(CC(C3)C1)C2)c1ccc(NCc2cc(O)ccc2O)cc1`: 74.5% (active).
Regarding `C=CCOC(=O)C1=C[C@@H](c2ccc3c(c2)OCO3)C[C@@H](OCCCCO)O1`, the inhibition was -13.9%.
Take `COCc1cc(=O)n2[nH]c(C)c(-c3ccccc3)c2n1`: the inhibition was 3.15%.
For `Cc1[nH]c(=O)c(C(=O)/C=C/c2ccccc2)c2c1CCCC2`, the inhibition was 64.9% (active).
As for `COc1ccc(OC)c(NC(=O)CN(C)CCOc2ccc(Br)cc2)c1`, the inhibition is 4.03%.
Turning to `O=C(O)c1ccccc1C(=O)NC1=NN(c2ccccc2)CC1`, the inhibition was 3.76%.
`CC(C)(C)c1nc2ccccc2c(=O)n1N1C(=O)c2ccccc2C1=O`: the inhibition is 2.66%.
As to `N#C/C(=C(\O)CCl)c1nnc2n1CCCCC2`, the inhibition is 9.47%.
As to `O=C(NNS(=O)(=O)Cc1ccccc1)c1ccc([N+](=O)[O-])cc1`, the inhibition was -12.1%.
`CC(C)C(c1nnnn1C1CCCCC1)N1CCN(C(=O)c2ccco2)CC1` (stereo not drawn): the inhibition was -1.28%.
As for `Cc1noc(C)c1C(=O)N1CCC1(C)C(=O)NS(=O)(=O)c1ccc(C#N)cc1` (stereo not drawn), the inhibition is -19.1%.
For `COC(=O)CN1C(=O)[C@H]2[C@@H](C3CC3)N3C(=O)CN(Cc4ccc(-c5ccccc5)cc4)C(=O)[C@@]3(Cc3ccccc3)[C@H]2C1=O`, the inhibition was 9.14%.
In the case of `Nc1nc(SCC(=O)NNc2c(Cl)cc(Cl)cc2Cl)n[nH]1`, the inhibition is 18%.
Regarding `N#Cc1ccccc1S(=O)(=O)N1CCN(C(=O)c2cc(-c3ccccc3)nn2-c2ccccc2)CC1`, the inhibition was 4.59%.
On to `Cc1ccsc1C(=O)OCC(=O)c1cc(C)n(CC2CCCO2)c1C` (stereo not drawn), for which the inhibition is 80.6% (active).
In the case of `Cc1cc(C)c(C2C3=C(Nc4c2c(C)nn4-c2ccccn2)c2ccccc2C3=O)c(C)c1` (stereo not drawn), the inhibition was 9.07%.
Regarding `O=S(=O)(c1cccc(-c2cn3ccccc3n2)c1)N1CCCC1`, the inhibition is 11.7%.
In the case of `O=C(NCCCCCCCCCNC(=O)C(F)(F)F)C(F)(F)F` it was -9.12%.
In the case of `O=C(NN=Cc1ccccc1O)NN=Cc1ccccc1O` it was 64.5% (active); in that of `CCN(CC)S(=O)(=O)N1CCC(C(=O)NC(C)CCc2ccccc2)CC1` (stereo not drawn), 15.5%.
Turning to `CN(C)S(=O)(=O)c1ccc(Oc2ccc(S(=O)(=O)N(C)C)cc2)cc1`, the inhibition was 25.9%.
Next, `COc1c(F)c(F)c(C(=O)O)c(Nc2ccccc2C)c1F`: 3.91%; `CCCC(NCC(=O)Nc1ccccc1C(=O)NC1CC1)c1ccccc1` (stereo not drawn): 4.81%; `CC1(C)CC(=O)C=C(c2ccc(Cl)c(C(F)(F)F)c2)C1`: -9.95%.
Next, `CCn1ncc(CNC(=O)C2(C)CC2(Br)Br)c1C` (stereo not drawn): -0.54%.
For `CCC(O)C1CCN(Cc2cn(-c3ccc(OC)cc3)nc2-c2cccc(F)c2)CC1` (stereo not drawn), the inhibition was 14%.
With `O=C(N/N=C/c1cccc([N+](=O)[O-])c1)C1CC(=O)N(c2ccc(Br)cc2)C1` (stereo not drawn), the inhibition is -0.6%.
For `Cc1ccsc1C1C(C#N)=C(N)OC2=C1C(=O)CC(C)C2` (stereo not drawn), the inhibition was -1.41%.
For `Cc1cc(C)nc(SCc2nnc(SCC(=O)OC3CCCCC3)o2)n1`, the inhibition was -10.7%.
With `Cc1cc2ncn(CCCCOc3ccccc3)c2cc1C`, the inhibition was -3.7%.
For `O=C(O)C1CCN(C(=O)c2cc(F)cc3c2OCOC3)CC1`, the inhibition was 1.17%.
As to `CC(C)(C)c1ccc(Oc2ccc(N)cc2)cc1`, the inhibition is 82.3% (active).
In the case of `O=C(O)CCc1cccnc1`, the inhibition is -1.19%.
With `COc1cc(OC)cc(-c2c(-c3cccs3)c3cc(-c4ccc(OC)cc4F)ccc3n2C)c1`, the inhibition was -12.6%.
On to `C=CCOc1ccccc1/C=N/NC(=O)Cc1ccccc1`, for which the inhibition is -4.16%.
Turning to `CC/C(C)=N/Nc1nc2sc3c(c2c(=O)[nH]1)CC(C)(C)OC3`, the inhibition is -4.5%.

These data come from PubChem BioAssay AID588352 (The Scripps Research Institute Molecular Screening Center, 2011).
